According to paper PMC7862700, “An all-to-all approach to the identification of sequence-specific readers for epigenetic DNA modifications on cytosine”:

Tests used:
Assay in all cases: DAPPL (digital affinity profiling via proximity ligation, sequencing); 10 mM Tris-HCl pH 7.5, 50 mM NaCl, 1 mM DTT, 4% glycerol, room temperature, 30 min; GST-TFs on glutathione beads, 16-mer random dsDNA library, 0.1% formaldehyde crosslink after washing; high values mean tight binding
FLI1 = molecular target: T1, FLI1 (Homo sapiens, UniProt Q01543 1-452); details: protein: recombinant; tags: N-terminal GST; dsDNA, one strand shown
T1 sequence: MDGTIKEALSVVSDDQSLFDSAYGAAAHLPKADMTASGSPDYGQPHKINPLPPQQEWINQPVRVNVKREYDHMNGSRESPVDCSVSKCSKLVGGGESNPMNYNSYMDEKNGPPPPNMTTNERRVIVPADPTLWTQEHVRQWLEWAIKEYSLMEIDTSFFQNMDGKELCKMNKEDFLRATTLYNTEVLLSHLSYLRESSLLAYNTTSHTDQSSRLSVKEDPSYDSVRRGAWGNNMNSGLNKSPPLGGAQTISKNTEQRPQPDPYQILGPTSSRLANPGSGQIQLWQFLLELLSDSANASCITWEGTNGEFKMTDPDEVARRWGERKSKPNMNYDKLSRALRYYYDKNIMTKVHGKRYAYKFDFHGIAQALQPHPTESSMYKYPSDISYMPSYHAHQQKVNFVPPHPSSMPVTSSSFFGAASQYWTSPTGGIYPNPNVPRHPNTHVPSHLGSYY
Method in brief: (§1)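 Pools of DNA-barcoded human transcription factors, expressed in yeast as GST fusions on glutathione beads and combined with a tag-only sample, were incubated with 200 nmole of a 16-mer random double-stranded DNA library. Incubation took 30 min at room temperature in Tris/NaCl/DTT/glycerol buffer and was followed by washing, 0.1% formaldehyde crosslinking, proximity ligation (BsaI/T4 ligase, 1 h, 37 °C), PCR amplification and sequencing on an Illumina NextSeq500. Binding signal is the ratio of a hexamer's read frequency for a factor to its frequency for the tag-only sample.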

ELK1 = molecular target: T2, ELK1 (Homo sapiens, UniProt P19419 1-428); details: protein: recombinant; tags: N-terminal GST; dsDNA, one strand shown
T2 sequence: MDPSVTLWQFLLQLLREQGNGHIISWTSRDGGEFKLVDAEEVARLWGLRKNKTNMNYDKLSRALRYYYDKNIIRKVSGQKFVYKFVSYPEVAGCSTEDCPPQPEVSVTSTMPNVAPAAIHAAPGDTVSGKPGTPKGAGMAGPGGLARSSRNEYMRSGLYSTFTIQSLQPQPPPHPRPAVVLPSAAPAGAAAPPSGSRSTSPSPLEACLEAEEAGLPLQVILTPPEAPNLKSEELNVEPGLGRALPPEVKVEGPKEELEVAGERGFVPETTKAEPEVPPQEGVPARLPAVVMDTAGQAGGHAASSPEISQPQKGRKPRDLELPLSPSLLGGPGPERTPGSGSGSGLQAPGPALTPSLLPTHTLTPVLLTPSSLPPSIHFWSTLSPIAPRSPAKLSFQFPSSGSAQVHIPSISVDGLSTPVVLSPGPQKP
Method in brief: as §1

GABPA = molecular target: T3, GABPA (Homo sapiens, UniProt Q06546 1-454); details: protein: recombinant; tags: N-terminal GST; dsDNA, one strand shown
T3 sequence: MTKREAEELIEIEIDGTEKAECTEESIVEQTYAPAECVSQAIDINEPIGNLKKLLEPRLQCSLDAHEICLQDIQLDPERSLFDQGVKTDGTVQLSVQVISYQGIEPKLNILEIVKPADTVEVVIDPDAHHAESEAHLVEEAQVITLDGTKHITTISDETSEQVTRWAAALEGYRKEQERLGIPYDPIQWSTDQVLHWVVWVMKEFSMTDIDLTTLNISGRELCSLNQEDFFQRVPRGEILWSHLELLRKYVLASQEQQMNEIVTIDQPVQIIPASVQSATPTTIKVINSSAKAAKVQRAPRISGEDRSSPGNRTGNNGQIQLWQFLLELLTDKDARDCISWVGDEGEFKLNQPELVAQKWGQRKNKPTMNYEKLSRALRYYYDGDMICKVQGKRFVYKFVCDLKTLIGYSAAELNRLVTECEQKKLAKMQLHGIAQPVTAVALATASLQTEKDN
Method in brief: as §1

ERG = molecular target: T4, ERG (Homo sapiens, UniProt P11308 1-479); details: protein: recombinant; tags: N-terminal GST; dsDNA, one strand shown
T4 sequence: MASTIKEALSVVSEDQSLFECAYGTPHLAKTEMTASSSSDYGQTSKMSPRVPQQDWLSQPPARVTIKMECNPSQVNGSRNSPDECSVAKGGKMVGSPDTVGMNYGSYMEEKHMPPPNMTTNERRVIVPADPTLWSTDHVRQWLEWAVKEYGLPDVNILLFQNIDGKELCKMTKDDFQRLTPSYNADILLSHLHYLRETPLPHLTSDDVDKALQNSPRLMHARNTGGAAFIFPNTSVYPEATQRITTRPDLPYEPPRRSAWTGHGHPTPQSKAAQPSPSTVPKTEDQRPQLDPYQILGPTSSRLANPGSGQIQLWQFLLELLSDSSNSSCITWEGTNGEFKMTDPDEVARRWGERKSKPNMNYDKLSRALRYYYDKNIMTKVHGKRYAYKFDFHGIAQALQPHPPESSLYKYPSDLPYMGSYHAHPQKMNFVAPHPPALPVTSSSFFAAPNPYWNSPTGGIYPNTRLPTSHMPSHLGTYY
Method in brief: as §1

ELF1 = ELF1 (Homo sapiens, UniProt P32519 1-619); details: protein: recombinant; tags: N-terminal GST; dsDNA, one strand shown
Sequence of ELF1 (P32519 whole entry): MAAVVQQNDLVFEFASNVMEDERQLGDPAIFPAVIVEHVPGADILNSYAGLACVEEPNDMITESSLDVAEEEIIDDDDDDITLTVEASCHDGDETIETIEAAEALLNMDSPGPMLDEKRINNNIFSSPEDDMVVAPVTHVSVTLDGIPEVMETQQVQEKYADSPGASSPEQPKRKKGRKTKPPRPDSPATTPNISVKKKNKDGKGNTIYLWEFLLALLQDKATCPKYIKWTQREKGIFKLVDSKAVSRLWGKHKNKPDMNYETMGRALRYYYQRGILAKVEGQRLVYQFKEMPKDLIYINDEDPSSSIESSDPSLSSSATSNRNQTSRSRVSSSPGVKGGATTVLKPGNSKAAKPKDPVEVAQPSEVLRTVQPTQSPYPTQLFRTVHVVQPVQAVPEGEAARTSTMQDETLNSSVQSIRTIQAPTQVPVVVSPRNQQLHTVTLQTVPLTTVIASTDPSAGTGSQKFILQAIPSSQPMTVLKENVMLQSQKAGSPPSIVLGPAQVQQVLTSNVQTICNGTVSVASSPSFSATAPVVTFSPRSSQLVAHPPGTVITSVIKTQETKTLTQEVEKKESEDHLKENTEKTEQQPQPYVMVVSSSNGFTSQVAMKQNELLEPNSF
Method in brief: as §1

EHF = molecular target: T5, EHF (Homo sapiens, UniProt Q9NZC4 1-300); details: protein: recombinant; tags: N-terminal GST; dsDNA, one strand shown
T5 sequence: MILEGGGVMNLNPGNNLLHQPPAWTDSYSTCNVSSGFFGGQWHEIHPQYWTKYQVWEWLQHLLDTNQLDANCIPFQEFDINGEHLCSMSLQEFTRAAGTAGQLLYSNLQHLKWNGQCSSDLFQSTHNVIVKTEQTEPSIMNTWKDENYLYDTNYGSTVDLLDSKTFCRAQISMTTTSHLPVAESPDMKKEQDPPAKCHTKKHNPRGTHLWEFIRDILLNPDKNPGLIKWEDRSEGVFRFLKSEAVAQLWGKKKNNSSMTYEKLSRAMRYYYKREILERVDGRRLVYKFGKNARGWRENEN
Method in brief: as §1

SPI1 = SPI1 (Homo sapiens, UniProt P17947 1-270); details: protein: recombinant; tags: N-terminal GST; dsDNA, one strand shown
Method in brief: as §1

SPIB = SPIB (Homo sapiens, UniProt Q01892 1-262); details: protein: recombinant; tags: N-terminal GST; dsDNA, one strand shown
Sequence of SPIB (Q01892 whole entry): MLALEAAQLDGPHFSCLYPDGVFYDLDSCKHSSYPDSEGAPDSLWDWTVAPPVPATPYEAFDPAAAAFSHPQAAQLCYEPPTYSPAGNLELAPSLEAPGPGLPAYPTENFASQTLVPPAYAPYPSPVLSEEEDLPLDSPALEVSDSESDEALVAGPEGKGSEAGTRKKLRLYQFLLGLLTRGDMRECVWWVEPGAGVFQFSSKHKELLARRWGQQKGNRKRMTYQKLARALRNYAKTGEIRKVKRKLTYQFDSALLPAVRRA
Method in brief: as §1

ELK3 = molecular target: T6, ELK3 (Homo sapiens, UniProt P41970 1-407); details: protein: recombinant; tags: N-terminal GST; dsDNA, one strand shown
T6 sequence: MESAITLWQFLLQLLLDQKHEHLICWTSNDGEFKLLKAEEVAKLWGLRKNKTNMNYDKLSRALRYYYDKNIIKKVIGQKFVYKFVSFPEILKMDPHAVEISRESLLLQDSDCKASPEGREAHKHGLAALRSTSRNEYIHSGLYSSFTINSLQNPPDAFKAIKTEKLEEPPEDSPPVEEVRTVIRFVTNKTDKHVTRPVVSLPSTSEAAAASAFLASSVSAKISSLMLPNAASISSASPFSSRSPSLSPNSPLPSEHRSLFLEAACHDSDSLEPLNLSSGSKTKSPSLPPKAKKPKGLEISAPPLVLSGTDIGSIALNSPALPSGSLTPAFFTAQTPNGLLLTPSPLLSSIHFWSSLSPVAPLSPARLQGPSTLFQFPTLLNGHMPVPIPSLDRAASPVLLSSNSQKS
Method in brief: as §1

FEV = molecular target: T7, FEV (Homo sapiens, UniProt Q99581 1-238); details: protein: recombinant; tags: N-terminal GST; dsDNA, one strand shown
T7 sequence: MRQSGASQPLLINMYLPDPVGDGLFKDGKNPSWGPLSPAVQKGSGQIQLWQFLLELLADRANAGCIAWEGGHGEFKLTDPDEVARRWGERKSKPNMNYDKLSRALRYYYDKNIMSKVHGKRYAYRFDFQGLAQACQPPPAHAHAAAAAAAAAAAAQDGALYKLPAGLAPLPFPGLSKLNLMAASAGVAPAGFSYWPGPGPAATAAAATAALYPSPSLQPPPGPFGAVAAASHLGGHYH
Method in brief: as §1

ETV5 = ETV5 (Homo sapiens, UniProt P41161 1-510); details: protein: recombinant; tags: N-terminal GST; dsDNA, one strand shown
Sequence of ETV5 (P41161 whole entry): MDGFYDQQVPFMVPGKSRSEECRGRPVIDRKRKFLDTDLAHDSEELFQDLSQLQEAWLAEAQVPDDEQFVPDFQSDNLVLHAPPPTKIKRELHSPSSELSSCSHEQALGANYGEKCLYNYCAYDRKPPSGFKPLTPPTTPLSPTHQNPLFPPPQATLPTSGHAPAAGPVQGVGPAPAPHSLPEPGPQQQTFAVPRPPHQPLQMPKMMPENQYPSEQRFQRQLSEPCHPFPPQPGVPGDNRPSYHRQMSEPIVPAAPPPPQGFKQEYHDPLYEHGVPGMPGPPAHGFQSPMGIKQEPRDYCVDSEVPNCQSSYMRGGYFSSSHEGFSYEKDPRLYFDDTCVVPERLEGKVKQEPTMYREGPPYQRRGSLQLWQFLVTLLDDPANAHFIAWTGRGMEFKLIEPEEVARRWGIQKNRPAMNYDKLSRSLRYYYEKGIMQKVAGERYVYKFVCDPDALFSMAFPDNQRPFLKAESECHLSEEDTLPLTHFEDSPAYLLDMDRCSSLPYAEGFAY
Method in brief: as §1

HSF1 = HSF1 (Homo sapiens, UniProt Q00613 1-529); details: protein: recombinant; tags: N-terminal GST; chain copies: 3; dsDNA, one strand shown
Sequence of HSF1 (Q00613 whole entry): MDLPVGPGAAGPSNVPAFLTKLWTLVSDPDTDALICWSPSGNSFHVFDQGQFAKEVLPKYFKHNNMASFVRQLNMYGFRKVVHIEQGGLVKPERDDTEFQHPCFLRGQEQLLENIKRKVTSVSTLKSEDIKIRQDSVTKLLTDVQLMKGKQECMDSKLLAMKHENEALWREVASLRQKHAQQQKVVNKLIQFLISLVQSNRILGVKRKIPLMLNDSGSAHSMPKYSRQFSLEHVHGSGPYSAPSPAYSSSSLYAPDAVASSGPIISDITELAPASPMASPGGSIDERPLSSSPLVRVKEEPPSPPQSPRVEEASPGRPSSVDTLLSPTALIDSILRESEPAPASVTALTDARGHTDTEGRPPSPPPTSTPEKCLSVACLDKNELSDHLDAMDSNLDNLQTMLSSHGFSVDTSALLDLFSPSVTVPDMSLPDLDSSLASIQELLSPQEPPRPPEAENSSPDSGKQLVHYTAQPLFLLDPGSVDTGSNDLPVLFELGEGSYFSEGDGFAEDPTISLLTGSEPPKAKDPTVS
Method in brief: as §1

SPIC = molecular target: T8, SPIC (Homo sapiens, UniProt Q8N5J4 1-248); details: protein: recombinant; tags: N-terminal GST; dsDNA, one strand shown
T8 sequence: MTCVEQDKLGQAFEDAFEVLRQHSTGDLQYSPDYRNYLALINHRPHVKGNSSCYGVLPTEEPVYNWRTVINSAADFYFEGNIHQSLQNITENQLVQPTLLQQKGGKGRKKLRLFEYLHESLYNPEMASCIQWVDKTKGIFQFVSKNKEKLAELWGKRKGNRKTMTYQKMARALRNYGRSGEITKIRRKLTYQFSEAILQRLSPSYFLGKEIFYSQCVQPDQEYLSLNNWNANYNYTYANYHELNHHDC
Method in brief: as §1

ELF4 = ELF4 (Homo sapiens, UniProt Q99607 1-663); details: protein: recombinant; tags: N-terminal GST; dsDNA, one strand shown
Sequence of ELF4 (Q99607 whole entry): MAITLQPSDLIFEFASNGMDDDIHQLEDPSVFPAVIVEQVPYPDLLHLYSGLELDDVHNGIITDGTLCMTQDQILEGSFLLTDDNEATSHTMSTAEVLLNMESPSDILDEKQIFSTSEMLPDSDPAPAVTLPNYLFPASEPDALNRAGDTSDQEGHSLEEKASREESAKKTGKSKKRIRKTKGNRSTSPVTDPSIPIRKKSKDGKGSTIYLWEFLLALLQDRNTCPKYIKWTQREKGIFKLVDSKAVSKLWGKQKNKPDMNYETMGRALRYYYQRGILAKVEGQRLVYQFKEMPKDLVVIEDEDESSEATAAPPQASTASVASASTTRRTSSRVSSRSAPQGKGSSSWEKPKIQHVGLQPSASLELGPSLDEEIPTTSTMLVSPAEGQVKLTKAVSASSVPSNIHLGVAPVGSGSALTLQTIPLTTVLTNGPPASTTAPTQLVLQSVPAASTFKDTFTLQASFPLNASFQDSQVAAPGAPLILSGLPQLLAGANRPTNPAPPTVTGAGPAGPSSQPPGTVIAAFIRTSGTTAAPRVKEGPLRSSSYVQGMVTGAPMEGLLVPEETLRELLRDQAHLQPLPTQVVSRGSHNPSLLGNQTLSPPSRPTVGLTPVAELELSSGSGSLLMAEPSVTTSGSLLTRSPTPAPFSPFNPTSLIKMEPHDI
Method in brief: as §1

ELK4 = molecular target: T9, ELK4 (Homo sapiens, UniProt P28324-2 1-405); details: protein: recombinant; tags: N-terminal GST; dsDNA, one strand shown
T9 sequence: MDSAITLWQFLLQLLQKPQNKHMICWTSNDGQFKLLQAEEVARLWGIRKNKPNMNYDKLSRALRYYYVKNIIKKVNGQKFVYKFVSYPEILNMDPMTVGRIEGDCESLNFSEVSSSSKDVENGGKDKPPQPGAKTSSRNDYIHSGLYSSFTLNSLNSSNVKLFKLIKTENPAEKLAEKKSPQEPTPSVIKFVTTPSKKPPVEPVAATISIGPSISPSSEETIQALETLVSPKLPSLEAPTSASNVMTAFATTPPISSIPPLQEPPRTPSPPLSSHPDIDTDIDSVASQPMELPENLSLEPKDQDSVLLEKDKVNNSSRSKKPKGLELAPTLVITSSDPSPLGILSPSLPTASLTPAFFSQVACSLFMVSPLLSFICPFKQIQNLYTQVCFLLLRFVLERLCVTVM
Method in brief: as §1

ETV2 = molecular target: T10, ETV2 (Homo sapiens, UniProt O00321 1-342); details: protein: recombinant; tags: N-terminal GST; dsDNA, one strand shown
T10 sequence: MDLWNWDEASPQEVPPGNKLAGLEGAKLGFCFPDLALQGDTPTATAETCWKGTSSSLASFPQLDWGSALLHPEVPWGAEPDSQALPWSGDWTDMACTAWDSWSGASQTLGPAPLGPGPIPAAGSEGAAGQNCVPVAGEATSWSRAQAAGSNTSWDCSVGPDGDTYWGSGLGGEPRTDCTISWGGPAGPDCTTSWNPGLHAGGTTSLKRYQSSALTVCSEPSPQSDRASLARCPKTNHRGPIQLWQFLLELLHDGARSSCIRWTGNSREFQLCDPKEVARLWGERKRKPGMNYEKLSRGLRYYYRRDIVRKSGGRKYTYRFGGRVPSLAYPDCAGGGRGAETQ
Method in brief: as §1

ELF3 = molecular target: T11, ELF3 (Homo sapiens, UniProt P78545 1-371); details: protein: recombinant; tags: N-terminal GST; dsDNA, one strand shown
T11 sequence: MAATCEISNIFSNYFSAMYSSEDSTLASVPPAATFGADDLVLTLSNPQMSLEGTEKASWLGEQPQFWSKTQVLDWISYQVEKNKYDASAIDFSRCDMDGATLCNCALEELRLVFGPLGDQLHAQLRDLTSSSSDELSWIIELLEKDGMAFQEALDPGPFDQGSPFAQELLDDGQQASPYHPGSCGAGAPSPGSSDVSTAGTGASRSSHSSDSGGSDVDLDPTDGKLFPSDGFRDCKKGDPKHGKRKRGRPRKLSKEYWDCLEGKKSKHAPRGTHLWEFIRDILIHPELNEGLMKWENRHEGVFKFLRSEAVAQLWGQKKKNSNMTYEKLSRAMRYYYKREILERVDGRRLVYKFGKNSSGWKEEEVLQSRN
Method in brief: as §1

CRX = CRX (Homo sapiens, UniProt O43186 1-299); details: protein: recombinant; tags: N-terminal GST; dsDNA, one strand shown
Sequence of CRX (O43186 whole entry): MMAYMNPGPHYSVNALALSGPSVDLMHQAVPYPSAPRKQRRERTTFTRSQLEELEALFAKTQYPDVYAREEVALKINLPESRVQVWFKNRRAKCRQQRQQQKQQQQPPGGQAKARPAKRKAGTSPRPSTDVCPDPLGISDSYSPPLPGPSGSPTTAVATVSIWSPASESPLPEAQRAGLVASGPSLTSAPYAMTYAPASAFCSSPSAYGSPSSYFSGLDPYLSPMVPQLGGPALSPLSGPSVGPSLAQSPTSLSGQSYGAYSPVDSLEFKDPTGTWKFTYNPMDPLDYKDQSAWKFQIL
Method in brief: as §1

ETV1 = ETV1 (Homo sapiens, UniProt P50549 1-477); details: protein: recombinant; tags: N-terminal GST; dsDNA, one strand shown
Sequence of ETV1 (P50549 whole entry): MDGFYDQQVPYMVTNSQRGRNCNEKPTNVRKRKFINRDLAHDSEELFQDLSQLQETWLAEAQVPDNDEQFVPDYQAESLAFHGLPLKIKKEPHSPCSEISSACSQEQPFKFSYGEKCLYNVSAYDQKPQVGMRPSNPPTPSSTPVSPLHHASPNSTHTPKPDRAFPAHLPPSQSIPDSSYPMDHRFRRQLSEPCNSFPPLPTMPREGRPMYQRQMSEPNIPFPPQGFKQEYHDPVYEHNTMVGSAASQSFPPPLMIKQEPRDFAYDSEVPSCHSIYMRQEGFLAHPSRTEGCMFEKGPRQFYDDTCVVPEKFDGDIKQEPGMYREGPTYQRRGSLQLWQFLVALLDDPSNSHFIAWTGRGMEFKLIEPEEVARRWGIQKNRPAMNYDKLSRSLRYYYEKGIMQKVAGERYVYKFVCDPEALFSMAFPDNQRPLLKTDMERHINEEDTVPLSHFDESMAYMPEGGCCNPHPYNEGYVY
Method in brief: as §1

TACCCT
binding signal (FLI1): 1.33 fold enrichment (6-mer frequency, TF over GST control)
binding signal (ELK1): 1.34 fold enrichment (6-mer frequency, TF over GST control)
binding signal (GABPA): 1.21 fold enrichment (6-mer frequency, TF over GST control)
binding signal (ERG): 1.31 fold enrichment (6-mer frequency, TF over GST control)
binding signal (ELF1): 1.36 fold enrichment (6-mer frequency, TF over GST control)
binding signal (EHF): 1.38 fold enrichment (6-mer frequency, TF over GST control)
binding signal (SPI1): 1.36 fold enrichment (6-mer frequency, TF over GST control)
binding signal (SPIB): 1.3 fold enrichment (6-mer frequency, TF over GST control)
binding signal (ELK3): 1.41 fold enrichment (6-mer frequency, TF over GST control)
binding signal (FEV): 1.29 fold enrichment (6-mer frequency, TF over GST control)
binding signal (ETV5): 1.28 fold enrichment (6-mer frequency, TF over GST control)
binding signal (HSF1): 1.28 fold enrichment (6-mer frequency, TF over GST control)
binding signal (SPIC): 1.38 fold enrichment (6-mer frequency, TF over GST control)
binding signal (ELF4): 1.44 fold enrichment (6-mer frequency, TF over GST control)
binding signal (ELK4): 1.47 fold enrichment (6-mer frequency, TF over GST control)
binding signal (ETV2): 1.35 fold enrichment (6-mer frequency, TF over GST control)
binding signal (ELF3): 1.2 fold enrichment (6-mer frequency, TF over GST control)
binding signal (CRX): 1.45 fold enrichment (6-mer frequency, TF over GST control)
binding signal (ETV1): 1.35 fold enrichment (6-mer frequency, TF over GST control)
